According to PubChem BioAssay AID2111 (National Center for Advancing Translational Sciences (NCATS), 2009):
“And” between values parts separate entries of the source, which are not always exact repeats. Identical values can stand only once. The source made the active and inactive calls. Calls come from the whole dose curve; as a rule, active = well fitted curve in either direction with a large enough effect; inconclusive = small, poorly fitted or top-dose-only effect; inactive = no such curve, though single readings can be large or run the other way.

Target: Lysosomal alpha-glucosidase (Homo sapiens) (UniProt P10253)
Test: Confirmation of Inhibitors and Activators of Human alpha-Glucosidase From Spleen Homogenate Using an Alternate Red Fluorescent Susbtrate
Settings: resorufin-glucoside fluorescence; series mostly up to 62.8 µM
From the text: NIH Chemical Genomics Center [NCGC] NIH Molecular Libraries Probe Production centers Network [MLPCN] MLPCN Grant: 1R03MH084841-01 Assay Submitter (PI): Wei Zheng NCGC Assay Overview: Alpha-glucosidase is responsible for hydrolysis of terminal, non-reducing 1,4-linked alpha-D-glucose residues with release of alpha-D-glucose. It is a lysosomal hydrolase that is required for the degradation of a small percentage (1-3%) of cellular glycogen in human. Deficiency of this enzyme results in glycogen-storage disease type II (GSDII), also referred to as Pompe disease, an autosomal recessive disorder. Structurally normal glycogen is accumulated in lysosomes and cytoplasm in affected patients, primarily in muscle tissues. Excessive glycogen storage within lysosomes may interrupt normal functioning of other organelles and leads to cellular injury. In turn, this leads to enlargement and dysfunction of the entire organ involved (eg, cardiomyopathy and muscle weakness). It has reported that the improper folding and trafficking of alpha-glucosidase resultinged from the genetic mutations may account for a significant number of Pomrope patients. […] We optimized this alpha-glucosidase assay in 1536-well plate format for identifying the novel small molecule inhibitors with the structures other than the sugar analogs in order to develop the new pharmacological chaperones. In particular, this assay is directed towards discovering compounds active in a more natural setting, tissue homogenate, that may have been missed by screens of the purified enzyme under more stringent conditions. This assay attempted to confirm hits from the primary screening using an alternate fluor than the primary screen used.
NCGC Assay Protocol Summary: This is a fluorogenic enzyme assay with Resorufin-alpha-D-glucopyranoside as the substrate and human spleen homogenate containing alpha-glucosidase as the enzyme preparation. Upon hydrolysis of this fluorogenic substrate, the resulting product, resorufin (which excites at 573 nm and emits at 610 nm) can be detected by a fluorescence plate reader. Data were normalized to the controls for basal activity (without enzyme) and 100% activity (with enzyme). The AC50 values were determined from concentration-response data modeled with the standard Hill equation. Assay buffer: 50 mM citric acid (titrated with potassium phosphate to pH 5.0), 0.01% Tween-20 (pH 5.0 is an optimal condition for this enzyme assay) 1536-well assay protocol for the alpha-glucosidase from human spleen homogenate: (1) Add 2 ul/well spleen homogenate (1 ug) (2) Add 23 nL compounds in DMSO solution. The final titration was 0.5 nM to 58 uM. (3) Add 2 ul of substrate (1 mM final) (4) Incubate at 37 C for 40 min (5) Add 2 ul stop solution (1M NaOH and 1M Glycine mixture, pH 10) (6) Detect the assay plate in a ViewLux plate reader (PerkinElmer) with […]. Keywords: Alpha-glucosidase, Pompe Disease, pharmacological chaperone, chaperone therapy, high throughput screening, alpha-glucosidase inhibitor, MLSMR, MLSCN, NIH Roadmap, qHTS and NCGC

| SMILES | Potency |
| --- | --- |
| CC(=O)c1ccc(N2CCN(S(=O)(=O)c3ccc4c(c3)CCCN4C(C)=O)CC2)cc1 | inactive |
| CCCN1CNc2c(c(=O)[nH]c(=S)n2CCc2ccc(OC)cc2)C1 | 25.1 µM (active) |
| COc1ccc(C#Cc2cnc(Cl)c3cncnc23)cc1OC | inactive |
| Clc1ncc(C#Cc2ccccc2)c2ncncc12 | inactive |
| CCCN1CNc2c(c(=O)[nH]c(=S)n2CCc2ccc(OC)c(OC)c2)C1 | 8.91 µM (active) |
| CCCN1CNc2c(c(=O)[nH]c(=S)n2CCc2cc(OC)cc(OC)c2)C1 | 7.94 µM (active) |
| CC(=O)c1ccc(N2CCN(S(=O)(=O)c3ccc4[nH]c(=O)[nH]c4c3)CC2)cc1 | inactive |
| CCCN1CNc2c(c(=O)[nH]c(=S)n2CCc2cc(Cl)ccc2Cl)C1 | 10 µM (active) |
| COc1ccc(CCn2c3c(c(=O)[nH]c2=S)CN(c2ccccc2)CN3)cc1OC | 25.1 µM (active) |
| COc1ccc(CCn2c(=S)[nH]c(=O)c3[nH]cnc32)cc1OC | inactive |
| O=Cc1ccc(N2CCN(S(=O)(=O)c3ccc4c(c3)CC(=O)N4)CC2)cc1 | 5.17 µM [inhibitor] (active) |
| CCCN1CNc2c(c(=O)[nH]c(=S)n2CCCc2ccccc2)C1 | 35.5 µM (active) |
| O=C1Cc2cc(S(=O)(=O)N3CCN(c4ccc(Br)cc4)CC3)ccc2N1 | inactive |
| CC(=O)c1ccc(N2CCN(C(=O)c3ccc4c(c3)CC(=O)N4)CC2)cc1 | inactive |
| O=S(=O)(c1ccc(Cl)cc1)N1CCN(c2nc(Nc3cc(Cl)ccc3O)nc3ccccc23)CC1 | inactive |
| CC(=O)c1ccc(N2CCN(S(=O)(=O)c3ccc4c(c3)n(C)c(=O)n4C)CC2)cc1 | inactive |
| O=C1Cc2cc(S(=O)(=O)N3CCNCC3)ccc2N1 | inactive |
| COc1ccc(CCn2c3c(c(=O)[nH]c2=S)CN(CC(C)C)CN3)cc1OC | 6.31 µM (active) |
| CCCN1CNc2c(c(=O)[nH]c(=S)n2CCc2cc(Cl)cc(Cl)c2)C1 | 12.6 µM (active) |
| CC(=O)c1ccc(N2CCN(S(=O)(=O)c3ccc4c(c3)CC(=O)N4)CC2)cc1 | 1.03 µM [inhibitor] (active) and 943 nM [inhibitor] (active) and 2.06 µM [inhibitor] (active) |

| SMILES | Potency |
| --- | --- |
| CCCN1CNc2c(c(=O)[nH]c(=S)n2CCC)C1 | inactive |
| CC(=O)N1CCN(c2ccc(NS(=O)(=O)c3ccc4c(c3)CC(=O)N4)cc2)CC1 | inactive |
| CC(=O)c1ccc(N2CCN(S(=O)(=O)c3cc4c(cc3Cl)NC(=O)C4)CC2)cc1 | 4.61 µM [inhibitor] (active) and 3.66 µM [inhibitor] (active) |
| COc1ccc(CCc2c[nH]c(=O)c3cncnc23)cc1OC | inactive |
| COC(=O)c1ccc(N2CCN(S(=O)(=O)c3ccc4c(c3)CC(=O)N4)CC2)cc1 | 1.16 µM [inhibitor] (active) |
| CCCN1CNc2c(c(=O)[nH]c(=S)n2CCc2ccc(C)cc2)C1 | 14.1 µM (active) |
| CCCN1CNc2c(c(=O)[nH]c(=S)n2CCc2ccc(Cl)cc2Cl)C1 | 7.94 µM (active) |
| O=C1Cc2cc(S(=O)(=O)N3CCN(c4ccc(C(F)(F)F)cc4)CC3)ccc2N1 | inactive |
| O=C1Cc2cc(S(=O)(=O)N3CCN(c4ccc(F)cc4)CC3)ccc2N1 | 59.5 µM [inhibitor] (active) |
| COc1ccc(CCn2c(=S)[nH]c(=O)c3c(C)cc(C)nc32)cc1OC | inactive |
| CCCN1CNc2c(c(=O)[nH]c(=S)n2CCc2ccc(C)c(C)c2)C1 | 7.94 µM (active) |
| CCCN1CNc2c(c(=O)[nH]c(=S)n2CCc2cccc(C)c2C)C1 | 3.98 µM (active) |
| CCCN1CNc2c(c(=O)[nH]c(=S)n2CCc2cccc(Cl)c2Cl)C1 | 0.891 µM (active) |
| CCCN1CNc2c(c(=O)[nH]c(=S)n2CCc2ccsc2)C1 | 28.2 µM (active) |
| CC(=O)c1ccc(N2CCN(S(=O)(=O)c3ccc4c(c3)C(=O)OC4)CC2)cc1 | inactive |
| COc1cccc(CCn2c(N)cc(=O)[nH]c2=S)c1OC | inactive |
| CCCN1CNc2c(c(=O)[nH]c(=S)n2CCc2ccccc2C)C1 | 12.6 µM (active) |
| CCCN1CNc2c(c(=O)[nH]c(=S)n2CCc2cc(C)ccc2C)C1 | 8.91 µM (active) |
| CCCN1CNc2c(c(=O)[nH]c(=S)n2CCc2ccc(OC)cc2OC)C1 | 8.91 µM (active) |
| CCCN1CNc2c(c(=O)[nH]c(=S)n2CCc2ccc3c(c2)OCCO3)C1 | 8.91 µM (active) |
